The campaign covered roughly 310,000 compounds. About 2,200 (0.71%) showed an effect of 50% or more. The effect is printed as a negative number. The list comes from a sample in which strong results are over-represented; it also holds similar structures and randomly drawn compounds.
target: human ether-à-go-go-related gene (hERG) potassium channel (human, UniProt Q12809); test: primary screen, population patch clamp on CHO cells stably expressing hERG; higher = less effect of the substance
Sequence (Q12809 whole entry, looked up): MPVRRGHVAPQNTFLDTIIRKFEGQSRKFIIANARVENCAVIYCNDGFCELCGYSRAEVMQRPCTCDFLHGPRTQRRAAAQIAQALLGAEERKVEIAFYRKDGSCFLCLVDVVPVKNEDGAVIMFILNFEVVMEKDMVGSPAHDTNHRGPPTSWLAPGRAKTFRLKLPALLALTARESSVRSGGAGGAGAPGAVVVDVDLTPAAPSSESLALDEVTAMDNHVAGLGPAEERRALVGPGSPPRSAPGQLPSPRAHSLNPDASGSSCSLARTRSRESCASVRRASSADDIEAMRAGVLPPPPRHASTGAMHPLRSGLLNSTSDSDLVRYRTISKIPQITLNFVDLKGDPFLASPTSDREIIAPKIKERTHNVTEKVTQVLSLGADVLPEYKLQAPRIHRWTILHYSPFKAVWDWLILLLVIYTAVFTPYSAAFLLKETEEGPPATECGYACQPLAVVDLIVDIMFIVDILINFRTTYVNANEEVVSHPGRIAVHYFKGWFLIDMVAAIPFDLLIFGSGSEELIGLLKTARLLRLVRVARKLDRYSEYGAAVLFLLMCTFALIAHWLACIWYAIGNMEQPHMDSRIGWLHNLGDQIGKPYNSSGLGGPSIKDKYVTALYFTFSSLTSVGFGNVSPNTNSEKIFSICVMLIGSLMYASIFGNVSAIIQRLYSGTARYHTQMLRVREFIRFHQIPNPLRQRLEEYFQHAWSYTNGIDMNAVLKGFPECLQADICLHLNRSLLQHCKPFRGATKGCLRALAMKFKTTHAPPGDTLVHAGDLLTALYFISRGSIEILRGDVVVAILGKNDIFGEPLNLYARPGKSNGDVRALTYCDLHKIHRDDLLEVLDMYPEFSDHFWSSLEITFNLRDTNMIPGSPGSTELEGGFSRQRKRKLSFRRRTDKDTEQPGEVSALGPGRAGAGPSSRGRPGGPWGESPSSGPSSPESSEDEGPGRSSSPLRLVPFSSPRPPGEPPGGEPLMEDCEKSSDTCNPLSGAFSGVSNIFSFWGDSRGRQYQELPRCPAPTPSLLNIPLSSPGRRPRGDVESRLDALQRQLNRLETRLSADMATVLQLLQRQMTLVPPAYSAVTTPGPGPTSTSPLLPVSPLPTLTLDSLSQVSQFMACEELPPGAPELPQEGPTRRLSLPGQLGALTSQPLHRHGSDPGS

Row | SMILES | hERG current change (%, negative = inhibition) at 1uM [%]
1 | CCOC(=O)C1CCN(S(=O)(=O)c2ccc3[nH]c(=O)ccc3c2)CC1 | -2.48
2 | COc1ccc(S(=O)(=O)N2CCN(C/C=C/c3ccccc3)CC2)cc1NC(C)=O | -54.2
3 | COc1cc(C(=O)N[C@@H](C)C(=O)N2CCC3(CC2)NCCc2[nH]cnc23)cc(OC)c1OC | 15.3
4 | CCC(CC)NC(=O)Nc1ccccc1C | 11.5
5 | Brc1ccccc1OCCCN1CCCCCC1.O=C(O)C(=O)O | -59.2
6 | O=C(Nc1ccccc1N1CCCCC1)c1cccc([N+](=O)[O-])c1 | 9.68
7 | OCCC1CN(Cc2cccc3nccnc23)CCN1Cc1ccc(F)c(F)c1 (stereo not drawn) | -11.8
8 | Cc1ccccc1C(=O)N1CCC(C(=O)Nc2ccc(C)c(S(=O)(=O)N3CCCCC3)c2)CC1 | 2.28
9 | O=C(NCC1CCN(Cc2ccccc2Cl)CC1)Nc1cccc(Cl)c1 | -62.3
10 | N=c1c(S(=O)(=O)c2ccc(Br)cc2)cc2c(=O)n3ccccc3nc2n1C1CCCCC1 | 21.1
11 | CCCCN1C2CCCC1CC(NC(=O)c1cccc(OC)c1)C2 (stereo not drawn) | -2.96
12 | CCC(=O)NC(=S)Nc1ccc(NC(=O)COc2ccccc2)cc1 | 19.7
13 | CN1CC(=O)Nc2ccc([N+](=O)[O-])cc2C1=O | 17.6
14 | N=c1c(C(=O)NCc2ccco2)cc2c(=O)n3ccccc3nc2n1Cc1ccc(Cl)cc1 | -55.7
15 | COc1cc(NS(=O)(=O)c2ccc(NC(=O)COc3ccccc3Cl)cc2)nc(OC)n1 | 4.62
16 | O=C(Nc1ccccc1)N(C1=NCCCCS1)c1cccc2ccccc12 | 5.62
17 | CCN(CC)CCCNC(=O)c1nn(-c2ccc(OC)cc2OC)c(=O)c2ccccc12 | 8.97
18 | COc1ccc(NC(=S)N(CCc2ccc(OC)c(OC)c2)Cc2ccccn2)cc1 | 0.952
19 | CCn1cc(C(=O)NCC2CCCO2)c2cc(OC)c(OC)cc2c1=O (stereo not drawn) | 14.8
20 | Cc1ccc(-n2[nH]c(C)c(/C=N/Nc3ccc([N+](=O)[O-])cc3[N+](=O)[O-])c2=O)cc1C | 9.38
21 | O=C(N/C(=C\c1ccccc1)C(=O)N1CCOCC1)c1cccc(Br)c1 | 18.8
22 | O=C(/C=C/c1ccccc1)NC1CC2CCCC(C1)N2Cc1ccccc1 (stereo not drawn) | -46.4

Row | SMILES | hERG current change (%, negative = inhibition) at 1uM [%]
23 | Cc1ccccc1C(=O)Nc1ccnn1C1CCN(CCCc2ccccc2)CC1 | -84.5
24 | CCCCCn1c(=O)c(C(=O)c2ccccc2)nc2ccccc21 | -52.5
25 | COc1ccc(CCNCC(O)COc2c(C)cccc2C)cc1OC.O=C(O)C(=O)O (stereo not drawn) | 7.9
26 | CC1CC(C)CN(C(=S)Nc2ccc(OC(F)F)cc2)C1 (stereo not drawn) | -45.1
27 | Brc1ccc(Oc2nnnn2-c2ccccc2)cc1 | 11
28 | CC(C)Cn1c(SCC(=O)N2CCN(C(=O)c3ccco3)CC2)nc2ccccc2c1=O | -42.9
29 | Cc1cccc(NC(=O)CN2CCOCC2)c1C | 12.2
30 | c1ccc(Cn2c(CNc3nc4ccccc4n3CCN3CCCCC3)nc3ccccc32)cc1 | -5.91
31 | O=S(=O)(c1ccccc1OC(F)(F)F)N1CCN(c2ccnc3cc(Cl)ccc23)CC1 | 9.89
32 | C/C(=N/NC(=O)c1ccc(C)nc1)c1ccc2c(c1)CCCC2 | -4.02
33 | Cl.O=C1C2C3C=CC(C4CC34)C2C(=O)N1CCCCN1CCN(c2ccc(F)cc2)CC1 (stereo not drawn) | -69.2
34 | CCOC(=O)C1(CCOc2ccccc2)CCN(Cc2ccc(O)cc2)CC1 | -84.8
35 | Cc1ccc(N(CC(O)CN2CCCCC2)S(=O)(=O)c2ccccc2[N+](=O)[O-])cc1 (stereo not drawn) | -48.8
36 | CCn1c(Cc2cccs2)nnc1SCC(=O)c1ccc(C)cc1 | 5.59
37 | Cc1ccc(CN2CCN(CC(=O)NCCCN3CCN(c4ccc(F)cc4)CC3)C2=O)cc1 | -56.6
38 | COc1ccc(C)cc1NC(=O)CCN1CCN(c2ccccc2)CC1 | 3.12
39 | COc1cc(C(=O)N2CCN(C(=O)COc3ccc4ccccc4c3)CC2)cc(OC)c1OC | -54
40 | COc1ccc(CCn2c(=N)c(C(=O)NCc3ccco3)cc3c(=O)n4cccc(C)c4nc32)cc1 | -76.6
41 | COc1ccc(CN(C(=O)CN2C(=O)c3ccccc3S2(=O)=O)C(C(=O)NCC2CCCO2)c2ccco2)cc1 (stereo not drawn) | -2.31
42 | COc1ccc2oc(=O)cc(-c3cc4ccccc4o3)c2c1 | -1.03
43 | COc1ccc(C(=O)NC2CC2)cc1OC1CCN(Cc2cnn(C)c2C)CC1 | -2
44 | O=C(c1cc([N+](=O)[O-])ccc1Cl)N1CCN(c2ccc([N+](=O)[O-])cc2)CC1 | -58.8

Row | SMILES | hERG current change (%, negative = inhibition) at 1uM [%]
45 | COc1ccccc1NC(=O)CN1CCN(CC(=O)Nc2ccc(C)c(F)c2)CC1 | -49.1
46 | Cc1cccc(NC(=O)CNC(=O)COc2ccc(C(=O)c3ccc(F)cc3)cc2)c1C | 1.92
47 | COC(=O)c1cc(S(=O)(=O)NCC2CCN(Cc3cc(C)ccc3C)CC2)c[nH]1 | 2.48
48 | CCCNC(=O)c1ccc(N2CC3CC(C2)c2cccc(=O)n2C3)c(NC(=O)Nc2ccc(CC)cc2)c1 (stereo not drawn) | -56.1
49 | COc1ccc(CCNC(=O)CC2Nc3ccccc3NC2=O)cc1OC (stereo not drawn) | 12.7
50 | O=C(N/C(=C\c1ccc2c(c1)OCO2)C(=O)N1CCOCC1)c1cccs1 | -18.7
51 | CCOC(=O)C1(CCOc2ccccc2)CCN(Cc2cccs2)CC1 | -32.6
52 | O=C1CC2(CCN(C(=O)c3ccc(F)cc3)CC2)Oc2ccccc21 | -42.2
53 | CCOC(=O)N1CCN(c2nc(-c3ccc(Cl)cc3)cs2)CC1 | -8.51
54 | COc1ccc(Cl)cc1C(=O)Nc1ccc2nc3n(c(=O)c2c1)CCCC3 | -51.8
55 | Cc1nn(-c2ccccc2)c(Cl)c1/C=N/O | 4.67
56 | CCOc1ccc(N/C(N)=N/c2nc(C)cc(C)n2)cc1 | 4.81
57 | CC1CCCCN1CCNC(=O)CC1Oc2ccccc2NC1=O (stereo not drawn) | 5.21
58 | CCOC(=O)N1CCC(N2C(=O)c3ccccc3C2Nc2ccccc2)CC1 (stereo not drawn) | 6.14
59 | Cc1cc(O)c(C(C)C)cc1NC(=O)Cn1nc(C)c2ccccc2c1=O | -6.85
60 | Cc1ccccc1OCc1n(CC(=O)OC2CC(C)CCC2C(C)C)c2ccccc2[n+]1C.[Cl-] (stereo not drawn) | -1.86
61 | N=c1c2c(ncn1CCCO)Oc1c(ccc3ccccc13)C2c1ccccc1 (stereo not drawn) | -20.5
62 | Cc1ccc(-n2nnnc2SCC(=O)NCC2(N3CCCCC3)CCCCC2)c(C)c1 | -201
63 | CCCCOc1ccc(C(O)(CCC)CCN2CCOCC2)cc1 (stereo not drawn) | -11
64 | COc1ccc(C2=CSC3=NCCN23)cc1[N+](=O)[O-] | 2.48
65 | O=Cc1cn(Cc2ccc(F)cc2)c2ccccc12 | 14.4
66 | COC(=O)c1ccc(CSc2nnc(Nc3cccc(OC)c3)s2)o1 | 10.7
